TRPM1 prom inh: reduces MITF-dependent TRPM1 promoter luciferase signal; inhibition, % at 12.5 µM; hit rate 0.83% among 330,000; SK-MEL-5 TRPM1 promoter luciferase, 24 h; AID 488899;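 active = mean inhibition across replicates of 60% or more, whatever share of single replicates reaches that level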
EWS-Fli block: blocks EWS/Fli oncoprotein-driven transcription. A673 NR0B1-luciferase reporter, viability-normalised. inhibition, % at 12.6 µM. hit rate 0.67% among 350,000. AID 651661;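 active = mean inhibition of at least 50% after viability correction, with every replicate also passing that limit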;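 also: firefly luciferase signal divided by Alamar Blue viability fluorescence both relative to DMSO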
ABHD5-PLIN5 inh: inhibitors of human ABHD5-perilipin-5 interaction; hit rate 0.78% among 360,000; Split G. princeps luciferase complementation, luminescence, 4 h; inhibition, % at 4 µM; Q00G26+Q8WTS1;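 active = inhibition above the mean inhibition across every tested compound plus 3 SD, cut at about 22% in these data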;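 also: 0% = DMSO only wells and the 100% control is not disclosed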
Target sequence (Q00G26 whole entry, looked up): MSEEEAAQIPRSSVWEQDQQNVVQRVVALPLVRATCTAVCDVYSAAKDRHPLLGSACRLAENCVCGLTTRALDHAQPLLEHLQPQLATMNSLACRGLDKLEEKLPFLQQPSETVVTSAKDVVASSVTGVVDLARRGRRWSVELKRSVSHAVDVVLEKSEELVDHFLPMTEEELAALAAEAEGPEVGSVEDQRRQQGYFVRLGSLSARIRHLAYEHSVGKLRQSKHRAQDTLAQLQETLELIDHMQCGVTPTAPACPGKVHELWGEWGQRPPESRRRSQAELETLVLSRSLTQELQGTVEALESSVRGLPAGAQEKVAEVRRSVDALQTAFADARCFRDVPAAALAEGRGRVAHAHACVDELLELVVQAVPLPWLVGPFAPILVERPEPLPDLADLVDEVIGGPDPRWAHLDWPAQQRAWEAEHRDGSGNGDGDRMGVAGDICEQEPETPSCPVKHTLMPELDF
Target sequence (Q8WTS1 whole entry, looked up): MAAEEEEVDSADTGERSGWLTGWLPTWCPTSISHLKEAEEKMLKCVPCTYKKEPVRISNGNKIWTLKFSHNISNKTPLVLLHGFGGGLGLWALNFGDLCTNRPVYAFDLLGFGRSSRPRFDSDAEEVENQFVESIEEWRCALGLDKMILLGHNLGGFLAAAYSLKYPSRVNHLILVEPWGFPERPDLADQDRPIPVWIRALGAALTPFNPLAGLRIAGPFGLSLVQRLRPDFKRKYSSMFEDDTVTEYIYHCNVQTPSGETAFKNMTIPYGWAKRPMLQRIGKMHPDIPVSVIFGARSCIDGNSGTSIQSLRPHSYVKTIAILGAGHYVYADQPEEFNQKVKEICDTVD
Peg3 prom inh: inhibitors of Peg3 promoter. HeLa PEG-Prom luciferase reporter, luminescence, overnight. hit rate 1.7% among 360,000. inhibition, % at 20 µM. AID 588405;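 active = inhibition of at least 50% at 20 µM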
Shn3 3UTR inh: Schnurri-3 reporter inhibition in Clone20 osteoblasts. Clone20 osteoblast Shn3 3'UTR firefly luciferase, 24 h. inhibition, % at 12.5 µM. hit rate 0.52% among 360,000. AID 588674;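 active = mean inhibition of at least 75% with every replicate also reaching 75%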;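 also: 0% = median of neutral control wells and 100% = pilot-screen positive control compound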
PAX8 reporter: inhibitors of PAX8 transcriptional activity in RMG-I cells | RMG-I TPO-luciferase reporter, SteadyGlo, 24 h | inhibition, % at 12.6 µM | hit rate 1.2% among 360,000 | AID 652154;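 active = mean replicate inhibition at least 60% with every replicate also reaching 60%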;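 also: luciferase light reporting Pax8 driven TPO promoter activity; plate controls were median of neutral control wells for no effect and mitoxantrone controls for full effect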
Active calls of the source: *; ? = inconclusive; / = not tested or not shown; ! = not active in a repeat. The list is not random: actives were taken first. Their share in the collection is about 3%.

SMILES	TRPM1 prom inh	EWS-Fli block	ABHD5-PLIN5 inh	Peg3 prom inh	Shn3 3UTR inh	PAX8 reporter
CSc1ccc2c(c1)N(CCC1CCCCN1C)c1ccccc1S2 (stereo not given)	-6	11	13	99*	-6	14
O[C@@H](c1cc(C(F)(F)F)nc2c(C(F)(F)F)cccc12)[C@H]1CCCCN1	7	29	-1	103*	10	-2
C[C@H](NC(=O)[C@@H]1Cc2ccccc2CN1C(=O)OC(C)(C)C)C(=O)NCc1ccco1	9	3	22*	5	-12	-7
Cc1cc(C(=O)Nc2cccc3c2O[C@H](CN(C)S(=O)(=O)c2cccs2)[C@@H](C)CN([C@H](C)CO)C3=O)n(C)n1	/	11	/	/	/	/
O=C(/C=C/c1cccc([N+](=O)[O-])c1)NCCSCc1c(Cl)cccc1Cl	6	-5	-2	-19	0	1
Cc1ccc(S(=O)(=O)Nc2ccc3c(c2)CC(=O)N([C@@H](C)CO)C[C@H](C)[C@H](CN(C)Cc2ccc(Cl)c(Cl)c2)O3)cc1	/	69*	/	/	/	6
COc1cc(CNC(=O)Nc2nc(C(N)Cc3ccc(C(F)(F)F)cc3)cs2)cc(OC)c1OC (stereo not given)	/	13	0	98*	-12	33
Cc1noc(C)c1NC(=O)Nc1cccc2c1O[C@@H](CN(C)Cc1ccc(C(=O)Nc3ccccc3N)cc1)[C@@H](C)CN([C@@H](C)CO)C2=O	/	-2	/	/	/	-15
COc1ccc(C(=O)NC(CO)c2nnc(SCc3ccc(Cl)c(Cl)c3)n2C)cc1 (stereo not given)	6	/	-4	8	-1	/
COc1cc(C2c3cc4c(cc3CC3COC(=O)N32)OCO4)cc(OC)c1OC (stereo not given)	17	?	0	-26	8	72*
Oc1ccc(COCc2ccccc2)c2cccnc12	23	/	5	-56	51	/
Clc1ccc(-c2cc(-c3ccccc3)on2)cc1	-86	-107	-5	-400	-139	-240
CN(C)CCCNS(=O)(=O)c1ccc(N2CCN(Cc3ccc4c(c3)OCO4)CC2)c([N+](=O)[O-])c1	-4	52*	9	-1	81	5
CO[C@H]1CN(C)C(=O)c2ccc(NC(=O)c3ccc(F)cc3)cc2OC[C@@H](C)N(C(=O)c2ccc(F)cc2)C[C@H]1C	/	-7	/	/	/	-2
Cc1c(C=NNc2ccccc2)[nH]c(=O)[nH]c1=O	-8	17	-3	4	3	-27
Cn1c(-c2ccccc2)c(CCO)c2ccccc21	1	/	0	-3	-6	-2
CC#CCN1c2ccccc2[C@]23C[C@@H](C(=O)OC)N(C(=O)C4CCC4)C2=NC(C(=O)OC)=C(C(=O)OC)[C@H]13	-9	5	-6	75*	-22	-7
C[C@H](CO)N1C[C@H](C)[C@H](CN(C)S(=O)(=O)c2ccc(C#N)cc2)Oc2ncc(C#Cc3ccc(C(F)(F)F)cc3)cc2C1=O	/	/	/	/	/	74*
Cc1ccc(S(=O)(=O)N(C)C[C@H]2OCc3cnnn3CCCC(=O)N([C@@H](C)CO)C[C@H]2C)cc1	/	5	8	-1	-13	62*!
NC(c1csc(Nc2ccc(C(=O)c3ccccc3)cc2)n1)C1CCCCC1 (stereo not given)	/	37	-2	97*	80	15
CC1C=NC(S(=O)(=O)N2CC[C@@H]3[C@H](CO)N(C)c4ccc(-c5ccc(F)cc5)cc4[C@@H]32)=N1 (stereo not given in full)	/	-10	/	/	/	-39
CCNC(=S)N(CCc1c(C)[nH]c2ccc(Cl)cc12)Cc1ccco1	27	10	8	31	-14	18
CN(C)c1ccc2c(c1)[C@@H]1C[C@H](CC(=O)NCc3cccc(F)c3)O[C@@H](CO)[C@@H]1O2	/	2	/	/	/	2
COC(=O)C1=C(C)N(Cc2ccccc2)C(=NCc2cccc(C(F)(F)F)c2)N[C@H]1c1cccc(F)c1	94*	39	5	100*	-4	59
O=c1cc(-c2ccncc2)oc2c1ccc1ccccc12	-1	-33	9	80*	-13	-28
SMILES	TRPM1 prom inh	EWS-Fli block	ABHD5-PLIN5 inh	Peg3 prom inh	Shn3 3UTR inh	PAX8 reporter
Cc1cccc(N2C(=O)C=CC2=O)c1	12	8	6	20	38	8
C[C@@H]1CN([C@@H](C)CO)C(=O)c2cc(NC(=O)NC3CCCCC3)ccc2O[C@@H]1CN(C)Cc1ccc(Oc2ccccc2)cc1	/	-1	/	/	/	/
COc1ccccc1S(=O)(=O)N[C@@H]1CC[C@@H](CC(=O)NCc2cc(F)cc(F)c2)O[C@H]1CO	/	-7	/	/	/	-20
C[C@@H]1CCCCO[C@@H](CN(C)C(=O)Cc2ccccc2)[C@@H](C)CN([C@@H](C)CO)C(=O)c2cc(NC(=O)Nc3ccc(C(F)(F)F)cc3)ccc2O1	/	-4	/	/	/	79*
O=S(=O)(NC1c2cccc3cccc(c23)C1N1CCNCC1)c1ccc(Cl)cc1 (stereo not given)	20	22	12	77*	42	-6
CCCNC(=O)N1C[C@@H](C)[C@H](OC)CN(C)C(=O)c2cc(NC(=O)CCC)ccc2OC[C@@H]1C	/	0	/	/	/	4
COc1ccc(S(=O)(=O)Nc2cccc3c2O[C@@H](CN(C)Cc2ccc4c(c2)OCO4)[C@@H](C)CN([C@H](C)CO)C3=O)cc1	/	9	/	/	/	-4
C[C@H](CO)N1C[C@H](C)[C@H](CN(C)Cc2ccc(C(F)(F)F)cc2)Oc2ccc(NC(=O)CCCCCC(=O)Nc3ccccc3N)cc2C1=O	/	1	/	/	/	?
CC(=O)Nc1ccc(-c2ccnc3c2CC(C(=O)NCc2ccccc2)O3)cc1 (stereo not given)	/	51*	7	-20	2	92*
N=c1c(S(=O)(=O)c2ccc(Cl)cc2)cc2c(=O)n3ccccc3nc2n1Cc1ccco1	-11	-3	28*	36	7	-1
C[C@@H]1CN([C@@H](C)CO)C(=O)Cc2cc(NC(=O)Nc3ccc(F)cc3)ccc2O[C@H]1CN(C)Cc1ccc(C(F)(F)F)cc1	/	54*	/	/	/	/
COc1ccc(C(=O)NC(=S)NNC(=O)COc2ccccc2)cc1	33	16	-7	23	9	109*
O=C(CN1C(=O)/C(=C/c2ccc(C(F)(F)F)cc2)Sc2ccccc21)NCCCN1CCOCC1	-15	9	-3	7	4	-4
CC(C)C#Cc1ccc([C@@H]2[C@@H](CO)N3C(=O)CN(S(=O)(=O)c4ccccc4)C[C@@H]23)cc1	/	-7	/	/	/	3
Cc1ccccc1CN1C(=O)/C(=C\c2ccc(C(=O)NCCN3CCOCC3)cc2)Sc2ccccc21	-3	20	6	57*	16	31
C[C@@H]1CCCCO[C@H](CN(C)Cc2ccc(C(F)(F)F)cc2)[C@@H](C)CN([C@H](C)CO)C(=O)c2cc(NC(=O)Nc3ccc(F)cc3)ccc2O1	/	7	/	/	/	-1
COc1ccc(-c2ccc3n(c2=O)C[C@@H]2[C@@H](CO)[C@H](C(=O)NC4Cc5ccccc5C4)N[C@H]32)cc1	/	-5	/	/	/	66*
Fc1ccc(-[n+]2nc(Nc3ccccc3)sc2-c2c(Cl)cccc2Cl)cc1	8	13	-2	59*	19	32
C/C(=N\Nc1nc2ccccc2[nH]1)c1cc2ccccc2o1	-4	/	-3	-175	-27	/

Assay outcomes: PubChem BioAssay, several laboratories
